Experimental data taken from PubChem BioAssay (EPA / NIEHS).
Results filed as inconclusive are left out. Activity calls are given as the source filed them. How the source made its calls, unless noted: active means hit-call score of the fitted dose curve at least 0.9, where 1 is the maximum; inconclusive means response in the unintended direction; inactive means score below 0.9.

Legend:
[1] = Tanguay_ZF_120hpf_SWIM_legacy: (Legacy) Oregon State University Tanguay Lab 120 Hour Post-fertilization zebrafish Assay for Swim Bladder Malformation (AID 2283654);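 further: swim bladder malformation in each larva scored yes or no under brightfield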
Method in brief: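 Static waterborne exposure of single dechorionated Tropical 5D zebrafish embryos, 6–120 hpf, 28C, 0.64% DMSO final. Read-out: swim bladder malformation, present/absent, relative to DMSO negative control; trimethyltin chloride 5uM served as positive control.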

[2] = Tanguay_ZF_120hpf_TRUN_legacy: (Legacy) Oregon State University Tanguay Lab 120 Hour Post-fertilization zebrafish Assay for Truncated Body (AID 2283655)
Method in brief: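 Binary presence/absence of truncated body is recorded at 120 hpf by brightfield, with non-mortality endpoints skipped after death. Exposure is static from 6 hpf in sealed dark plates at 28C, using dechorionated wild-type zebrafish, 0.64% DMSO.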

[3] = Tanguay_ZF_120hpf_NC_legacy: (Legacy) Oregon State University Tanguay Lab 120 Hour Post-fertilization zebrafish Assay for Notochord and Tail Malformation (AID 2283656)
Method in brief: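 Binary scoring of notochord distortion by brightfield microscopy; embryos dying were not scored. Wild-type Tropical 5D embryos, chorion removed, exposed singly and statically from 6 to 120 hpf, 28C, sealed, 0.64% DMSO.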

[4] = system: Thyroperoxidase (TPO), gene 54314; assay: CCTE_Simmons_AUR_rTPO: CCTE's Amplex UltraRed Assay for Thyroperoxidase (TPO) Inhibition, Simmons Lab (AID 2283662);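 further: potency for loss of signal meaning inhibition of peroxidase activity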
Method in brief: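 Cell-free peroxidase activity assay using rat thyroid gland microsomes with excess H2O2 (300 uM) and 25 uM Amplex UltraRed. Compounds tested from 5 nM to 87.5 uM; fluorescence measured after 30 min at 37C, analysed relative to DMSO baseline.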

[5] = CCTE_Simmons_CellTiterGLO_HEK293T: Viability Assessment in CCTE's Assays for Thyroperoxidase (TPO) Inhibition, Simmons Lab (AID 2283665);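 further: cells exposed to compound for 24 h before readout; actives reduce ATP signal below DMSO vehicle meaning cytotoxicity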
Method in brief: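 Luciferase-coupled ATP content after 24 h exposure gives viability; 8-point series from 5 nM to 87.5 uM final in 0.5% DMSO. Human HEK293T cells, 1% FBS medium, three biological replicates, dichlone positive control.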

[6] = Tanguay_ZF_120hpf_TR_legacy: (Legacy) Oregon State University Tanguay Lab 120 Hour Post-fertilization zebrafish Assay for Touch Response (AID 2283667)
Method in brief: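 Readout is presence or absence of touch response in 120 hpf zebrafish larvae, assessed by brightfield observation after continuous static exposure at 28C. Final vehicle was 0.64% (vol/vol) DMSO.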

[7] = STM_H9_OrnithineISnorm_perc: Stemina devTOX quickPredict H9 human embryonic stem cell (hESC)-based Assay for Ornithine (ORN) Metabolite Biomarker, Normalized (AID 2283712; active means hit-call score of the fitted dose curve at least 0.9, where 1 is the maximum; inactive means score below 0.9;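 further: ornithine released into spent medium during last day measured by mass spectrometry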)
Method in brief: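 Ornithine in spent medium from the last 24 h of a 72 h exposure, deproteinised and quantified by UPLC-HRMS against an isotope-labelled internal standard, expressed relative to 0.1% DMSO. Pluripotent H9 cells; compound refreshed every 24 h.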

[8] = STM_H9_CystineISnorm_perc: Stemina devTOX quickPredict H9 human embryonic stem cell (hESC)-based Assay for Cystine (CYSS) Metabolite Biomarker, Normalized (AID 2283713; active means hit-call score of the fitted dose curve at least 0.9, where 1 is the maximum; inactive means score below 0.9)
Method in brief: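 Cystine in spent media from the last 24 h of a 72 h H9 hESC exposure (daily re-dosing), measured by UPLC-HRMS. Values normalized to isotopic internal standard, then to 0.1% DMSO; viability via CellTiter-Fluor.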

[9] = STM_H9_OrnCyssISnorm_ratio: Stemina devTOX quickPredict H9 human embryonic stem cell (hESC)-based Assay for Ornithine (ORN):Cystine (CYSS) Ratio (AID 2283714)
Method in brief: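 H9 hESC, 72h, q24h re-dose; last-day media → acetonitrile deproteinization → UPLC-HRMS. ORN:CYSS ratio from isotope-normalized EIC areas, vs 0.1% DMSO; MTX references on each plate.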

[10] = CEETOX_H295R_MTT_cell_viability: Viability Assessment in the CeeTox HT-H295R MTT Assay (AID 2283718; active means hit-call score of the fitted dose curve at least 0.9, where 1 is the maximum; inactive means score below 0.9)
Method in brief: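 H295R cells prestimulated 48 h with 10 uM forskolin, then exposed 48 h to test chemical (0.1% DMSO final). Viability by MTT (0.5 mg/ml, 4 h, 37 C), absorbance 570/650 nm; percent change versus DMSO, bidirectional fit.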

[11] = Tanguay_ZF_120hpf_ActivityScore_legacy: (Legacy) Oregon State University Tanguay Lab 120 Hour Post-fertilization zebrafish Assay Score for Activity (AID 2283742);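 on AC50: dechorionated Tropical 5D wild-type zebrafish embryos held singly per well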
Method in brief: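 In this whole-embryo screen, dechorionated zebrafish were exposed from 6 hpf until 120 hpf at 28C under a 0.64% DMSO vehicle. Developmental malformations and death were recorded by brightfield microscopy as binary endpoints.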

[12] = CCTE_Padilla_ZF_144hpf_TERATOSCORE: (Legacy) CCTE's 144 Hour Post-fertilization zebrafish Assay Teratoscore, Padilla Lab (AID 2283679; active means hit-call score of the fitted dose curve at least 0.9, where 1 is the maximum; inactive means score below 0.9;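 further: zebrafish embryos with chorions exposed by immersion from 6-8 hpf to 5 dpf with daily renewal; teratogenicity score from eye scoring of death hatching and malformations at 144 hpf; higher score means more developmental defects relative to DMSO baseline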)
Method in brief: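 Larvae scored by eye at 144 hpf for death, hatching and malformations after a day in clean Hanks'. Before that, daily-renewed exposure at 80 uM (0.4% DMSO, 26C) from roughly 6-8 hpf through 5 dpf, 4 embryos per chemical.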

[13] = read-out: kallikrein-3 (KLK3), KLK3 (gene 354); assay: LTEA_HepaRG_KLK3: Life Technologies and Expression Analysis (LTEA) Assay for kallikrein-3 (KLK3) using HepaRG (AID 2283652; active means hit-call score of the fitted dose curve at least 0.9, where 1 is the maximum; inactive means score below 0.9); conditions: mRNA level, 48 h; actives raise or lower the signal
Method in brief: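 KLK3 transcript levels were measured by TaqMan qRT-PCR with normalisation to three housekeeping genes. HepaRG cultures received chemicals for 48 h at up to 100 uM (half-log, 8 points, 0.5% DMSO vehicle), fitted in both directions against DMSO.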

[14] = read-out: solute carrier (SLC22A6), SLC22A6 (gene 9356); assay: LTEA_HepaRG_SLC22A6: Life Technologies and Expression Analysis (LTEA) Assay for solute carrier (SLC22A6) using HepaRG (AID 2283653; active means hit-call score of the fitted dose curve at least 0.9, where 1 is the maximum; inactive means score below 0.9); conditions: mRNA level, 48 h; actives raise or lower the signal
Method in brief: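 SLC22A6 transcript was measured by TaqMan qRT-PCR, normalized to three housekeeping genes, after 48 h duplicate exposure of HepaRG cells (100 uM top, half-log steps, 0.5% DMSO); bidirectional fit against vehicle.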

[15] = read-out: solute carrier (SLC10A1), SLC10A1 (gene 6554); assay: LTEA_HepaRG_SLC10A1: Life Technologies and Expression Analysis (LTEA) Assay for solute carrier (SLC10A1) using HepaRG (AID 2283657; active means hit-call score of the fitted dose curve at least 0.9, where 1 is the maximum; inactive means score below 0.9); conditions: mRNA level, 48 h; actives raise or lower the signal
Method in brief: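 Cryopreserved HepaRG cells are thawed, plated and cultured 48 h; medium is then switched to serum-free induction medium and chemicals added (8 points, max 100 uM, 0.5% DMSO). After 48 h, RNA is isolated and SLC10A1 quantified by qRT-PCR.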

[16] = read-out: matrix metalloproteinase-1 (MMP1), MMP1 (gene 4312); assay: LTEA_HepaRG_MMP1: Life Technologies and Expression Analysis (LTEA) Assay for matrix metalloproteinase-1 (MMP1) using HepaRG (AID 2283658; active means hit-call score of the fitted dose curve at least 0.9, where 1 is the maximum; inactive means score below 0.9); conditions: mRNA level, 48 h; actives raise or lower the signal
Method in brief: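 qRT-PCR (TaqMan, Fluidigm arrays) of MMP1 transcript, normalized against three housekeeping genes and fitted in both directions relative to 0.5% DMSO vehicle. Human HepaRG cultures received duplicate 48 h exposures across 8 points, highest 100 uM with half-log steps.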

[17] = read-out: Cytochrome P450 (CYP24A1_1), CYP24A1 (gene 1591); assay: LTEA_HepaRG_CYP24A1_1: Life Technologies and Expression Analysis (LTEA) Assay for Cytochrome P450 (CYP24A1_1) using HepaRG (AID 2283671; active means hit-call score of the fitted dose curve at least 0.9, where 1 is the maximum; inactive means score below 0.9); conditions: mRNA level, 48 h; actives raise or lower the signal
Method in brief: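 Cultures of human HepaRG were treated in duplicate for 48 h (0.5% DMSO vehicle, highest dose 100 uM). CYP24A1 mRNA by qRT-PCR, normalized to ACTB, GAPDH, POLR2A.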

Measured: AC50

CC(=O)N1CCN(c2ccc(OC[C@H]3CO[C@](Cn4ccnc4)(c4ccc(Cl)cc4Cl)O3)cc2)CC1
active: [4] 19.2 µM | [5] 1.26 µM | [7] 8.18 µM | [8] 1.58 µM | [9] 2.35 µM
inactive: [1] | [2] | [3] | [6] | [10] | [11]

CCN(Cc1cccnc1)C(=O)c1cccc(Cl)c1[C@]1(C)C(=O)N(Cc2ccc(OC)cc2OC)c2ccc(Cl)cc21
active: [12] 5.26 µM | [11] 32.5 µM
inactive: [1] | [2] | [3] | [6]

COc1ccc2cc(S(=O)(=O)N[C@H](CC(=O)N[C@H](Cc3ccc(CN4[C@H](C)CCC[C@@H]4C)cc3)C(=O)N(C)C(C)C)c3ccc4c(c3)OCO4)ccc2c1
inactive: [1] | [2] | [3] | [6] | [11]
active: [7] 18.4 µM | [8] 22.6 µM | [9] 23 µM

CCCOC(=O)c1cc(O)c(O)c(O)c1
active: [4] 0.772 µM | [5] 22.6 µM
not listed: [7] | [8] | [9] | [10] | [12]
inactive: all other assays above

CCCC(=O)OCCC(C)C
inactive: [1] | [2] | [3] | [11]

O=C(OCCCCCCOC(=O)c1ccccc1)c1ccccc1
inactive: [2] | [3] | [6] | [11]

CC1(C)NC(=O)N(c2ccc([N+](=O)[O-])c(C(F)(F)F)c2)C1=O
inactive: [1] | [2] | [3] | [11]

CN(C)c1ccc(C(=C2C=CC(=[N+](C)C)C=C2)c2ccc(N(C)C)cc2)cc1
inactive: [1] | [2] | [6]
active: [4] 15.9 µM | [5] 0.955 µM | [12] 0.477 µM | [7] 0.592 µM | [8] 0.817 µM | [9] 0.723 µM | [11] 1.66 µM

Clc1cc(Cl)c2c(c1)N=C1CCCCCN1C2
inactive: [1] | [3] | [7] | [8] | [9] | [10]
active: [6] 15.7 µM | [11] 18 µM
